Laboratory results taken from PubChem BioAssay (NCI).
Compounds without any hit were thinned out: in the full panel of roughly 83,000, 20% have a hit.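 Cell lines were cultured in 96-well plates, exposed to a single compound concentration, and assessed for percent growth 48 hours later.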 Activity calls are given as the source filed them. The calls were made as follows: active = growth percent below 10; inactive = the rest.

Experiments:
Experiment in all cases: NCI-60 one-dose screen, 48 h (100 = growth as untreated, 0 = no growth, -100 = all killed)
[1] = test system: HCT-15 colon; details: 10 µM unless noted
[2] = test system: SNB-75 CNS; details: 10 µM
[3] = test system: SNB-19 CNS; details: 10 µM unless noted
[4] = test system: U251 CNS; details: 10 µM unless noted
[5] = test system: PC-3 prostate; details: 10 µM unless noted
[6] = test system: SK-MEL-5 melanoma; details: 10 µM unless noted
[7] = test system: UACC-62 melanoma; details: 10 µM unless noted
[8] = test system: LOX IMVI melanoma; details: 10 µM unless noted
[9] = test system: SK-MEL-28 melanoma; details: 10 µM unless noted
[10] = test system: SN12C renal; details: 10 µM unless noted
[11] = test system: UO-31 renal; details: 10 µM unless noted
[12] = test system: TK-10 renal; details: 10 µM unless noted
[13] = test system: ACHN renal; details: 10 µM unless noted
[14] = test system: A498 renal; details: 10 µM unless noted
[15] = test system: CCRF-CEM leukemia; details: 10 µM unless noted
[16] = test system: MOLT-4 leukemia; details: 10 µM unless noted
[17] = test system: SK-MEL-2 melanoma; details: 10 µM unless noted
[18] = test system: EKVX NSCLC; details: 10 µM unless noted
[19] = test system: CAKI-1 renal; details: 10 µM unless noted

Measured: growth

O=C(CSC1CCc2ccccc21)N/N=C/c1ccccc1O (centres undefined)
inactive: [1] 33.6% | [2] 71.7% | [3] 60.5% | [4] 48.7% | [5] 50.6% | [6] 47.7% | [7] 36.4% | [8] 40.4% | [9] 57.2% | [10] 59.9% | [11] 20% | [12] 37.1% | [13] 34% | [14] 101% | [15] 18.2%
active: [16] 2.59%

O=C1Nc2ccc3c(c2/C1=C\c1cc2c(cc1Br)OCO2)OCO3
active: [6] -19.9% | [8] -29.5% | [11] -15.9% | [12] -31.2% | [15] 10%
inactive: [1] 22.9% | [3] 42% | [4] 13.4% | [5] 16.6% | [7] 43.9% | [9] 19.4% | [17] 42.4% | [18] 37.3% | [10] 26.7% | [13] 11.4% | [14] 19.1% | [16] 35.7%

COc1ccc2c(c1)[nH]c(=O)c1c3cccc(F)c3cn21
inactive: [3] 39.1% | [6] 27.6% | [7] 40.3% | [8] 38.8% | [9] 61.4% | [17] 63.3% | [18] 46.8% | [10] 39.3% | [11] 33.1% | [12] 46.8% | [13] 37.7% | [14] 59.3% | [16] 36.3%
active: [1] 9.78% | [4] 0.931% | [5] 2.38% | [15] -17.5%

O=C(c1ccccc1)C1OC1c1ccc([N+](=O)[O-])cc1 (centres undefined)
inactive: [1] 70.8% | [2] 70% | [3] 95.3% | [4] 64.8% | [5] 63.2% | [6] 52.7% | [7] 71.4% | [8] 29% | [18] 89.2% | [10] 76.7% | [11] 136% | [12] 50% | [13] 75.3% | [19] 72.7% | [14] 110% | [15] 35.1% | [16] 76.2%

COc1ccc2c(c1)C(c1cc(OC)c3c(c1)OCO3)C1=C(COC1=O)N2 (centres undefined)
inactive: [1] 26.2% | [2] 43.6% | [3] 35.2% | [4] 20.3% | [5] 21.9% | [7] 46.7% | [8] 20.1% | [9] 60% | [18] 41.1% | [10] 28% | [11] 62% | [12] 60.8% | [19] 51.1% | [14] 30% | [16] 16.5%
active: [15] 7.1%

C=C[C@@H]1C[C@@H]2Cc3c(C)cc(C)cc3N1O2
active: [15] -61.1% | [16] -50.7%
inactive: [1] 101% | [3] 113% | [4] 90.2% | [5] 93% | [6] 103% | [7] 96% | [8] 88.4% | [9] 101% | [17] 110% | [18] 81.6% | [10] 101% | [11] 101% | [12] 92.7% | [13] 101% | [19] 92.3% | [14] 95.1%

CN(C)c1ncnc2c1ccn2C1OC(CO)C(O)C1O (centres undefined)
inactive: [1] 14.3% | [3] 73.8% | [4] 97% | [5] 13% | [6] 89.5% | [7] 93.4% | [9] 82.5% | [17] 54.9% | [18] 60.5% | [11] 24.8% | [12] 40.9% | [13] 32.3% | [19] 34.7% | [14] 68% | [15] 10.7%
active: [8] 3.02% | [16] 9%

COc1ccc(C(=O)NC(=O)Nc2cc3c(cc2F)/C(=C/c2[nH]c(C)c(CCC(=O)O)c2C)C(=O)N3)c(F)c1
inactive: [1] 28% | [3] 20% | [5] 22.6% | [6] 59.6% | [7] 31.3% | [8] 38.5% | [9] 44.4% | [17] 22.1% | [18] 65.3% | [10] 27.6% | [11] 58.6% | [13] 65.5% | [14] 12.3% | [16] 33.9%
active: [4] 9.72% | [15] 7.61%

CN1C=CN(Cc2ccc(-c3ccccn3)nc2)[CH-]1.CN1C=CN(Cc2ccc(-c3ccccn3)nc2)[CH-]1.[Au+3]
active: [15] 6.2%
inactive: [1] 68.5% | [2] 72.6% | [3] 62.6% | [4] 38.6% | [5] 20.3% | [6] 37.8% | [7] 30.7% | [8] 32.4% | [10] 41.3% | [11] 83.5% | [12] 67.4% | [13] 81.7% | [19] 67.6% | [14] 42.9% | [16] 11.3%

CC1(c2ccc(Cl)cc2)OC(=O)CC(=O)O1
inactive: [1] 102% | [2] 99% | [3] 97% | [4] 102% | [5] 101% | [6] 110% | [7] 102% | [8] 106% | [9] 112% | [18] 98.4% | [11] 90.3% | [12] 121% | [13] 98.5% | [19] 94.9% | [14] 101% | [15] 100% | [16] 100%

NC(N)=Nc1nc2ccccc2o1
inactive: [1] 105% | [3] 99.7% | [4] 101% | [5] 57.6% | [6] 93.8% | [7] 104% | [8] 95.5% | [9] 95.5% | [17] 133% | [18] 109% | [11] 99.9% | [12] 129% | [13] 96.6% | [14] 89.5% | [15] 80.1% | [16] 95.4%

O=c1[nH]c(-c2ccccc2)nc(CN2CCCCC2)c1O
inactive: [1] 113% | [3] 97.3% | [4] 103% | [5] 105% | [6] 111% | [7] 98.6% | [8] 97.4% | [9] 111% | [17] 111% | [18] 112% | [10] 93.9% | [11] 95.1% | [12] 108% | [13] 106% | [19] 91.5% | [14] 111% | [15] 96.8% | [16] 120%

COP(=O)(OC)/C(=N\NS(=O)(=O)c1ccc(C)cc1)c1ccccc1
inactive: [1] 112% | [3] 94.7% | [4] 105% | [5] 86.5% | [6] 97.9% | [7] 96.7% | [8] 102% | [9] 110% | [17] 110% | [18] 97.7% | [10] 105% | [11] 92.6% | [12] 88% | [13] 101% | [19] 62.1% | [14] 92.4% | [15] 124% | [16] 103%

CC(=O)Nc1nc(N)nc(NC(C)=O)c1N=O
inactive: [1] 104% | [2] 109% | [3] 111% | [4] 116% | [5] 99.6% | [6] 114% | [7] 109% | [8] 94.3% | [9] 115% | [10] 106% | [11] 93.3% | [12] 114% | [13] 104% | [14] 118% | [15] 112% | [16] 113%

CCc1cnc(=S)n(-c2ccccc2)c1
inactive: [1] 103% | [2] 117% | [3] 107% | [4] 117% | [5] 98.7% | [6] 117% | [7] 109% | [8] 95.4% | [9] 114% | [10] 103% | [11] 97% | [12] 122% | [13] 99.6% | [14] 117% | [15] 129% | [16] 125%

C=C1CCC2C3(C)COC(c4ccc(N(C)C)cc4)OC3CCC2(C)C1C/C=C1/C(=O)OCC1O (centres undefined)
active: [5] 9.17% | [15] -41.6%
inactive: [1] 57.6% | [3] 85.9% | [4] 51.1% | [6] 60.7% | [7] 63.1% | [8] 11.9% | [9] 94.9% | [17] 45.1% | [18] 85.7% | [10] 44.9% | [11] 54.2% | [12] 94.3% | [13] 79.3% | [14] 109% | [16] 37.7%

O=[N+]([O-])c1ccc(OCCCOc2ccccc2)cc1
inactive: [1] 99.4% | [2] 97.2% | [3] 105% | [5] 94.3% | [6] 105% | [7] 93.7% | [8] 97.6% | [9] 103% | [17] 102% | [18] 96.8% | [10] 104% | [11] 87.2% | [13] 106% | [19] 93.9% | [14] 102% | [15] 105% | [16] 94.6%

COc1cc(/C=C/C(=O)c2ccc(Nc3ncnc4cc(OC)c(OC)cc34)cc2)cc(OC)c1
inactive: [1] 97.8% | [2] 96.1% | [3] 94.9% | [4] 72.3% | [5] 78% | [6] 109% | [8] 88.3% | [9] 114% | [17] 105% | [18] 101% | [10] 91.1% | [11] 94.4% | [12] 104% | [13] 102% | [19] 97.6% | [14] 95.8% | [15] 63.2% | [16] 53.8%

O=C1CCCCC1(c1ccccc1)c1ccccc1
inactive: [1] 91.3% | [2] 88.8% | [3] 100% | [4] 108% | [6] 99.1% | [7] 99.7% | [8] 94% | [9] 95.6% | [17] 100% | [18] 91.2% | [10] 104% | [11] 98.8% | [13] 101% | [19] 82.4% | [15] 101% | [16] 105%
